Sampled rows, rich in hits. Any-hit rate of the full collection: about 6.3%.
ATXN viability = viability counter-screen for ATXN expression inhibitors | 400,000 tested, 0.49% active | Potency, µM (series often up to 56.7 µM), usual class: cytotoxic | AID 651635 | S2 cells (HEK-293 line with an ATXN2-luciferase reporter) viability, CellTiter-Fluor protease fluorescence, 24 h; note: nearly all actives have a fitted effect of over 40% in size
VP16 counter = counter-screen for ROR gamma inhibitors: Gal4-VP16 reporter; Potency, µM (top dose mostly 53.6 µM), inactives show at the top dose activity, negative = inhibition, usual class: inhibitors; 310,000 tested, 3.5% active; Drosophila S2 Gal4-VP16 UAS-luciferase, luminescence, 20 h;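 note: Gal4-VP16 expression switched on by copper sulfate through the metallothionein promoter; % is set by controls: 0 for no effect and ±100 for the full control effect; nearly all actives have a fitted effect of over 50% in size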
TGFb inhibitor = blocks TGF-b signaling. HepG2 CAGA-GFP TGF-b/SMAD3 reporter, GFP fluorescence, 18 h; TGF-beta stimulated, 500 pg/mL final. Potency, µM (doses to about 46.1 µM), for the others: at the top dose activity, negative = inhibition, most hits filed as inhibitors. 410,000 tested, 1.2% active. AID 588855; note: % is set by controls: 0 for no effect and ±100 for the full control effect; nearly all actives have a fitted effect of over 65% in size
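Inhibition of TGF-beta-driven CAGA-GFP reporter expression in HEPG2 cells is measured by cellular GFP fluorescence after 18 h stimulation with 500 pg/mL recombinant TGF-beta in 1% FBS medium at 37 degrees C.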
ATXN2 expr inh = reduces ATXN2 reporter expression in HEK-293 cells. HEK-293 ATXN2-luciferase reporter, luminescence, 24 h. Potency, µM (highest dose often 57 µM), inactives show at the highest dose activity change, negative = inhibition, actives largely listed as inhibitors. 360,000 tested, 0.72% active; note: % is set by controls: 0 for no effect and ±100 for the full control effect; nearly all actives have a fitted effect of over 55% in size
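ATXN2-luciferase reporter cells (luciferase flanked by upstream and downstream ATXN2 gene portions) were treated 24 h at 37 °C with compounds at up to 57 uM. SteadyGlo luminescence gave expression; GF-AFC fluorescence gave viability.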
HepG2 tox = HepG2 cytotoxicity, counter-screen for TGF-b inhibitors; AID 588856; 410,000 tested, 0.76% active; Potency, µM (doses to about 46.1 µM), for inactives: top-dose activity change, negative = cytotoxicity, usual class: cytotoxic; HepG2 CAGA-GFP viability, ATP luminescence, 18 h
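CellTiter-Glo luminescence gave cytotoxicity after 18 hours at 37 degrees C. The cells were HepG2 CAGA-GFP in 1% FBS DMEM, stimulated with 500 pg/mL TGF-beta after compound addition. %Activity was normalised to no-cell wells (complete cell-killing) and DMSO (no toxicity), and curves were fitted and classified.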
RORg inh = ROR gamma (mouse) transcription inhibition. Potency, µM (series often up to 53.6 µM), without a hit: top-dose activity change, negative = inhibition, actives largely listed as inhibitors. Drosophila S2 Gal4-RORgamma UAS-luciferase reporter, 20 h. 310,000 tested, 5.4% active. P51450. AID 2551; note: % is set by controls: 0 for no effect and ±100 for the full control effect; nearly all actives have a fitted effect of over 60% in size
Target sequence (P51450 whole entry, looked up, the tested form may be a part): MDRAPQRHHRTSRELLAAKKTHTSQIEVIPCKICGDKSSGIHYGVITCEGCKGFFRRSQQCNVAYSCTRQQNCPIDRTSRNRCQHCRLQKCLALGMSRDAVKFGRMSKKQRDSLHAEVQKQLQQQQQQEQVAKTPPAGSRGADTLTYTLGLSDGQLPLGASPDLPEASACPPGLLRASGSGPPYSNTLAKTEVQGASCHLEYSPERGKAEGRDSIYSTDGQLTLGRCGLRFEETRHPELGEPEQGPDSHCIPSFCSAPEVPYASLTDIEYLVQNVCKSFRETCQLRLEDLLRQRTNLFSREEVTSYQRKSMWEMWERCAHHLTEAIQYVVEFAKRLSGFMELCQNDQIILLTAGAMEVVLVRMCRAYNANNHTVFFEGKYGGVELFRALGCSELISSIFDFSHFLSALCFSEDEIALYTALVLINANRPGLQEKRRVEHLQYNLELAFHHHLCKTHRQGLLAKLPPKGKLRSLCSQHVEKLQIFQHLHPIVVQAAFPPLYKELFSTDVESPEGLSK
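Schneider cells (Drosophila), stable Gal4 DBD–ROR gamma + UAS-luc; 1 hr cmpd preincubation; Cu2+ induction 700 uM final; 20 hr ambient; luminescence.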
The depositor's hits bear a star; i = inactive; ? = inconclusive; . = no result shown; ! = not active in a repeat; [ ] = remark or other dose. Calls come from the whole dose curve; as a rule, active = well fitted curve in the direction sought with a large enough effect; inconclusive = small, poorly fitted or top-dose-only effect, or another doubt; inactive = no such curve, though single readings can be large; an effect the other way counts as inactive or inconclusive. Potency is the fitted concentration of half-maximal effect.

SMILES	ATXN viability	VP16 counter	TGFb inhibitor	ATXN2 expr inh	HepG2 tox	RORg inh
CCN(C(=O)CN1C(=O)/C(=C/c2ccccc2F)SC1=S)C1CCS(=O)(=O)C1 (centres undefined)	?	-9.9%	3.3%	.	-1.7%	10µM*
CCOC(=O)C1=C(CSc2nc3ccccc3s2)NC(=O)NC1c1cc(C)ccc1C (centres undefined)	?	0.5%	11.2µM*	-36.0%	11.2µM*	?
O=C(CN1CCCCC1)NNc1nc(-c2ccccc2)c2cc(Cl)ccc2n1	?	3.98µM*	1.6%	-26.8%	-29.7%	5.01µM*
CC(C)(C)c1nnc(NC(=O)c2cc(-c3ccccc3)nc3ccccc23)s1	i	10µM*	4.2%	-4.7%	-10.3%	5.62µM*
Cn1c(/C=C/c2cccc([N+](=O)[O-])c2)c([N+](=O)[O-])c(=O)n(C)c1=O	i	?	-36.7%	?	-6.0%	15.8µM*
CCOc1ccc(NC(=S)N(CC)Cc2ccccc2)cc1	.	0.4%	.	.	.	14.1µM*
Cc1ccc(NC(=S)NNC(=O)CSc2nnc(-c3ccc(Cl)cc3)n2C2CCCCC2)cc1	i	?	-1.2%	5.0%	-0.2%	11.2µM*
O=C(CCN1C(=O)c2ccccc2C1=O)Nc1cccc(O)c1	i	0.4%	4.1%	-12.9%	-5.1%	-9.0%
COc1cc(C)ccc1S(=O)(=O)NC(=O)C1(C)CCN1C(=O)c1ccc(C2CCCCC2)cc1 (centres undefined)	i	.	35.2%	-0.2%	-5.8%	.
CN(C)c1ccc(NC(=O)C2(c3cccs3)CCOCC2)cc1	.	.	-4.5%	.	-7.2%	.
Clc1ccc(CN2CCc3c([nH]c4ccccc34)C2)cc1Cl	?	-23.2%	17.8µM*	.	-116.0%	-12.1%
COCCNC(=O)c1ccc(N2CC3CC(C2)c2cccc(=O)n2C3)c(NC(=O)c2ccccc2Br)c1 (centres undefined)	i	.	-9.6%	.	-0.1%	.
Cc1noc(NS(=O)(=O)c2ccc(NC(=O)CSc3nnc(-c4ccccc4)n3C3CCCCC3)cc2)c1C	i	-12.2%	-9.1%	-7.1%	11.9%	-3.0%
COc1ccc(/C=C/C(=O)CC(O)(c2ccccc2)C(F)(F)F)cc1 (centres undefined)	i	?	?	-20.7%	10µM*	14.1µM*
CC(C)(C)c1ccc(/C=N/Nc2nncn2N)cc1	i	?	-10.0%	-5.0%	3.55µM*	-33.0%
CN(C)c1ccc(/C=N/N=C/c2ccccc2O)cc1	i	?	-18.8%	-20.3%	2.8%	7.94µM*
COc1ccccc1-c1nnc2n(CCc3ccccc3)c(=O)c3ccccc3n12	i	.	-3.9%	12.4%	-38.7%	.
CC(C(=O)NCc1cccc(Br)c1)n1ncn2cccc2c1=O (centres undefined)	i	.	4.2%	-6.2%	-1.4%	.
O=C(CCN1C(=O)c2ccccc2C1=O)NC(=S)Nc1cccc(Cl)c1	i	?	-5.4%	-5.5%	-11.7%	11.2µM*
O=S(=O)(Nc1nc2ccccc2s1)c1cc(F)ccc1F	i	6.8%	-4.6%	1.8%	-10.2%	38.2%
CC(C)(Oc1ccc(Cl)cc1)C(=O)O/N=C(\N)c1ccncc1	i	-1.1%	0.5%	7.0%	-35.0%	0.4%
CC(=O)NC(=S)Nc1cccc2ccc(C)nc12	i	12.6µM*	-0.9%	-5.9%	-1.9%	2.82µM*
O=S(=O)(NCC1CCCO1)c1ccc(-c2ccc(S(=O)(=O)NCC3CCCO3)cc2)cc1 (centres undefined)	i	5.62µM*	?	?	-31.5%	4.47µM*
COc1cc(OC)c(Nc2c3c(nc4nc(-c5cccs5)nn24)CCCC3)cc1Cl	28.2µM*	.	?	-23.1%	-30.0%	.
CCNc1ncc2nc(-c3ccc(Cl)cc3)c(=O)n(-c3ccc(OC)cc3)c2n1	.	0.2%	.	.	.	?
SMILES	ATXN viability	VP16 counter	TGFb inhibitor	ATXN2 expr inh	HepG2 tox	RORg inh
COc1ccc(-c2cccc3c2OC(CNC(=O)c2ccccc2-n2cccn2)C3)nn1 (centres undefined)	i	.	.	.	.	.
COc1ccc(NS(=O)(=O)c2ccc(O)c(C(=O)OCC(=O)NC(C)C3CC4CCC3C4)c2)cc1 (centres undefined)	i	-3.7%	13.0%	-0.6%	-17.1%	?
Cc1cc(C(=O)N2CCOc3ccc(CN4CCC(Oc5cccnc5)CC4)cc3C2)c(C)o1	i	.	.	.	.	.
O=C(NCCCN1CCN(c2ccccc2)CC1)c1cc2c(s1)-c1ccccc1OC2	?	.	?	0.0%	14.1µM*	.
CNC(=O)c1ccc(N2C(=S)N(c3ccc(C#N)c(C(F)(F)F)c3)C(=O)C2(C)C)cc1F	.	.	.	-6.9%	.	.
O=C1/C(=C\c2cc(Cl)c(O)c(Cl)c2)SC(=S)N1Cc1ccccc1	i	?	238.3%	?	11.2µM*	?
CCc1ccccc1NC(=O)Cn1nnc(C(=O)Nc2ccc(OC)c(OC)c2)c1N	.	.	-0.3%	.	6.6%	.
COc1ccccc1-c1ccc2c(c1)C(C)(Cc1ccccc1C#N)C(=O)N2 (centres undefined)	i	.	?	?	1.3%	.
Nc1nc2c(s1)CCc1c-2cnn1-c1ccccc1	?	-15.5%	17.8µM*	.	-120.7%	34.3%
COc1cc(OC)c2ccc(=O)oc2c1C(CCN1CCCC1)c1ccc2c(c1)OCO2 (centres undefined)	14.1µM*	-18.4%	-7.2%	4.9%	-14.0%	-0.6%
O=C(O)c1cc(O)c2c(c1)[C@@H]([C@H]1c3cc(C(=O)O)cc(O)c3C(=O)c3c(O[C@@H]4O[C@H](CO)[C@@H](O)[C@H](O)[C@H]4O)cccc31)c1cccc(OC3O[C@H](CO)[C@@H](O)[C@H](O)[C@H]3O)c1C2=O (some centres undefined)	?	.	11.2µM*	0.0%	-39.5%	.
CCOc1cc(C(=O)NC(=S)Nc2cccnc2)cc(OCC)c1OCC	i	?	-10.3%	-15.8%	2.8%	12.6µM*
Cc1ccccc1CN1C(=O)c2ccccc2S(=O)c2ccc(C(=O)N3CCOCC3)cc21 (centres undefined)	i	.	?	2.9%	2.7%	.
COc1ccc(C(=O)NC(=S)N2CCC(C)CC2)cc1Br	i	0.891µM*	0.0%	7.7%	-2.0%	0.631µM*
COC(=O)c1c(C)nc(C)c(C(=O)OC)c1-c1ccccc1[N+](=O)[O-]	.	-17.5%	.	.	.	-11.4%
Cc1ccc(Cl)cc1NC(=O)c1ccccc1OCC(=O)Nc1ccc(Cl)cc1	?	11.2µM*	-24.3%	.	-8.6%	?
COc1ccc2nc(N3C(=O)/C(=C/c4ccccc4)NC3=S)sc2c1	i	1.41µM*	16.4%	-7.4%	-17.2%	1.41µM*
COc1ccc(-c2cc(C(F)(F)F)nc(S(=O)(=O)CCC(=O)N3CCOCC3)n2)cc1	?	?	-7.8%	?	7.4%	8.91µM*

Bioassay records as filed in PubChem.
